Source: PubChem BioAssay (Broad Institute)
This is a sample that favours compounds with a hit; in the whole collection about 6.7% have one here.
Pf Dd2 inh – blocks growth of Plasmodium falciparum Dd2 parasites; P. falciparum Dd2 growth, SYBR Green, 72 h; hits give low values; 94,000 compounds, 2.3% hits; activity change, % at 10 µM; in the data active = activity change below about -80%; inconclusive = no clear call, values can overlap the other calls
C diff growth – blocks growth of Clostridium difficile; 86,000 compounds, 0.25% hits; AID 1259249; growth activity, negative = inhibition, % at 16 µg/mL (by protocol); Clostridium difficile clinical isolate growth, OD600, 24 h; hits give low values;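 active = mean growth activity at or below -80% and every replicate also at or below -80%; inconclusive = mean at or below -80% but some replicate above -80%; inactive = mean growth activity above -80%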;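 note: 0% = DMSO wells and -100% = levofloxacin 16 µg/mL wells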
T cruzi growth-1 – blocks T. cruzi growth in NIH3T3 culture; T. cruzi beta-gal in NIH3T3, GalScreen luminescence, 90 h; inhibition, % at 8.34 µM; 77,000 compounds, 5.9% hits;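 active = mean inhibition above about 93%, with at least 55% of replicates each passing it, limit read from the data, passing the limit was not always enough; inconclusive = only one of those two conditions holds; inactive = neither condition holds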
T cruzi growth-2 – inhibitors of T. cruzi proliferation; T. cruzi beta-gal in NIH3T3, GalScreen luminescence, 90 h; inhibition, % at 8.35 µM; shares compounds with T cruzi growth-1; 5,600 compounds, 72% hits;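 active = mean replicate inhibition above about 95% and at least 55% of replicates individually reaching it, limit read from the data; inconclusive = only one of the two criteria is met; inactive = neither criterion is met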
T cruzi growth-3 – blocks T. cruzi growth in NIH3T3 host cells | 5,600 compounds, 21% hits | T. cruzi beta-gal in NIH3T3, GalScreen luminescence, 90 h | shares compounds with T cruzi growth-1 | inhibition, % at 2.09 µM;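 active = mean inhibition above about 95%, with at least 55% of replicates also reaching it, limit read from the data; inconclusive = meets just one of the two conditions; inactive = meets neither condition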;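 note: plate controls were neutral control median for no effect and positive control median for full effect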
NIH3T3 tox – kills mouse NIH/3T3 fibroblasts; 5,600 compounds, 14% hits; NIH/3T3 viability, CellTiter-Glo ATP luminescence, 90 h; cytotoxicity (signal decrease), % at 8.35 µM; shares compounds with T cruzi growth-1;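 active = mean signal decrease across replicates above about 35% based on untreated-well scatter, with enough replicates individually passing, limit read from the data; inconclusive = no rule stated though some were filed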;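 note: 0% = median of neutral control wells and 100% = median of positive control wells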
3T3 cytotox 2 – NIH/3T3 (mouse) viability loss; shares compounds with T cruzi growth-1; NIH/3T3 viability, CellTiter-Glo ATP luminescence, 90 h; inhibition, % at 24.9 µM; 5,600 compounds, 56% hits; AID 651744;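 active = mean loss of cell viability signal at or above a set limit, and enough replicates individually reaching it; inconclusive = meets only the mean limit or only the replicate share; inactive = meets neither condition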;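 note: 0% = median of neutral control wells and 100% = median of positive control wells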
Starred values were filed as active, the others as inactive; ? = inconclusive; nt = not tested or not shown; ! = not active in a repeat.

SMILES	Pf Dd2 inh	C diff growth	T cruzi growth-1	T cruzi growth-2	T cruzi growth-3	NIH3T3 tox	3T3 cytotox 2
O=C(Cc1cccnc1)N1CCCCN2[C@H](CO)[C@H](c3ccc(C#CC4(O)CCCC4)cc3)[C@@H]2C1	27.5	-1.3	17.7	nt	nt	nt	nt
Cc1ccc(OC(=O)N(C)C[C@@H]2OCc3ccccc3-c3c(n(C)c4ccccc34)C(=O)N([C@@H](C)CO)C[C@@H]2C)cc1	-40.1	0.8	nt	nt	nt	nt	nt
O=C(Cc1ccccn1)N1CC2(C1)[C@@H](c1ccccc1)[C@@H](CO)N2Cc1ccccn1	8.4	0.6	nt	nt	nt	nt	nt
COC(=O)[C@@H]1[C@@H](CO)[C@@H]2Cn3c(ccc(-c4ccncc4)c3=O)[C@H]1N2S(=O)(=O)c1ccccc1F	9.9	-1.3	85.5	nt	nt	nt	nt
COC(=O)C[C@@H]1CC[C@H]2NC[C@@H](O)COC[C@@H]2O1	3.7	5.2	61.3	nt	nt	nt	nt
CC(C)CC#Cc1ccc([C@@H]2[C@H](CO)N3CCCCN(C(=O)Cc4ccccn4)C[C@@H]23)cc1	-33.3	-9.7	96.9*	107.5*	72.6	15.2	103.9*
O=C(Cc1ccccn1)N1CCCCN2[C@@H](CO)[C@H](c3ccc(-c4ccc(F)cc4)cc3)[C@@H]2C1	-33.9	-4.7	100.7*	?	68.9	-5.7	34.2*
Cc1cccc(S(=O)(=O)N2[C@@H]3c4ccc(-c5ccncc5)c(=O)n4C[C@H]2[C@H](CO)[C@H]3C(=O)O)c1	7.0	-0.2	56.1	nt	nt	nt	nt
CCN1[C@@H]2Cn3c(ccc(-c4ccc(OC)cc4)c3=O)[C@H]1[C@@H](C(=O)OC)[C@@H]2CO	nt	1.6	-13.7	nt	nt	nt	nt
CCCNC(=O)[C@H]1[C@H](CO)[C@H]2Cn3c(cccc3=O)[C@@H]1N2CCC	17.6	-1.4	62.1	nt	nt	nt	nt
O=C(Cc1cccnc1)N1CCCCN2[C@H](CO)[C@@H](c3ccc(C#CC4CC4)cc3)[C@@H]2C1	-16.1	-9.3	47.7	nt	nt	nt	nt
O=C(Cc1ccccn1)N1CCCCN2[C@H](C1)[C@@H](c1ccc(-c3ccc(F)cc3)cc1)[C@@H]2CO	-34.9	-1.3	45.6	nt	nt	nt	nt
CCC(=O)N1[C@@H]2Cn3c(ccc(-c4cccc(F)c4)c3=O)[C@H]1[C@@H](C(=O)OC)[C@@H]2CO	5.5	5.6	19.2	nt	nt	nt	nt
C/C=C/c1ccc(C2[C@@H]3CN(C(C)=O)C[C@H]2N3)cc1 (some centres not stated)	-6.9	1.8	nt	nt	nt	nt	nt
Cc1ccccc1-c1ccc([C@@H]2[C@H](CO)N3CCCCN(C(=O)Cc4ccccn4)C[C@@H]23)cc1	-9.0	-10.9	?	91.5	64.2	11.0	64.8*
CC(C)CC#Cc1ccc([C@@H]2[C@@H](CO)N3CCCCN(C(=O)Cc4ccccn4)C[C@H]23)cc1	0.2	-9.7	88.4	nt	nt	nt	nt
O=C(Cc1cccnc1)N1CCCCN2[C@@H](CO)[C@@H](c3ccc(C#CC4(O)CCCC4)cc3)[C@@H]2C1	-15.4	1.6	61.5	nt	nt	nt	nt
O=C(Cc1cccnc1)N1CCCCN2[C@@H](CO)[C@@H](c3ccc(C#CC4CCCC4)cc3)[C@@H]2C1	-62.2	2.8	104.7*	?	-4.3	6.9	102.5*
C/C=C/c1ccc(C2[C@@H]3CN(Cc4cccnc4)C[C@H]2N3)cc1 (some centres not stated)	-84.2*!	-0.1	nt	nt	nt	nt	nt
O=C(Cc1cccnc1)N1CCCCN2[C@H](C1)[C@@H](c1ccc(C#CC3CC3)cc1)[C@@H]2CO	-10.4	-3.8	-155.0	nt	nt	nt	nt
O=C(Cc1cccnc1)N1CCCCN2[C@H](CO)[C@H](c3ccc(C#CC4CCCC4)cc3)[C@H]2C1	-1.7	-11.9	100.4*	100.5*	45.0	32.3	106.1*
COC(=O)[C@H]1[C@H](CO)[C@H]2Cn3c(ccc(-c4ccncc4)c3=O)[C@@H]1N2S(=O)(=O)c1ccccc1F	9.0	-2.7	10.6	nt	nt	nt	nt
O=C(Cc1ccccn1)N1CCCCN2[C@@H](CO)[C@@H](c3ccc(-c4ccc(F)cc4)cc3)[C@@H]2C1	-48.5	4.8	?	72.5	60.2	0.9	40.9*
C/C=C/c1ccc(C2[C@@H]3CN(Cc4ccccn4)C[C@H]2N3)cc1 (some centres not stated)	-13.0	1.1	nt	nt	nt	nt	nt
COc1cccc(-c2ccc3n(c2=O)C[C@H]2[C@H](CO)[C@@H](C(=O)O)[C@@H]3N2Cc2ccccc2F)c1	nt	nt	-36.6	nt	nt	nt	nt
SMILES	Pf Dd2 inh	C diff growth	T cruzi growth-1	T cruzi growth-2	T cruzi growth-3	NIH3T3 tox	3T3 cytotox 2
C/C=C/c1ccc(C2[C@@H]3CN(Cc4cccc(F)c4)C[C@H]2N3)cc1 (some centres not stated)	-88.2*!	70.2	nt	nt	nt	nt	nt
Cc1ccccc1-c1ccc([C@H]2[C@@H](CO)N3CCCCN(C(=O)Cc4ccccn4)C[C@H]23)cc1	-6.2	-10.1	93.2	nt	nt	nt	nt
O=C(Cc1cccnc1)N1CCCCN2[C@@H](CO)[C@H](c3ccc(C#CC4(O)CCCC4)cc3)[C@@H]2C1	18.6	-4.9	40.8	nt	nt	nt	nt
CC(C)CC#Cc1ccc([C@H]2[C@H](CO)N3CCCCN(C(=O)Cc4ccccn4)C[C@@H]23)cc1	-26.5	-18.2	94.6	nt	nt	nt	nt
C/C=C/c1ccc(C2[C@@H]3CN(C(=O)C4CCC4)C[C@H]2N3)cc1 (some centres not stated)	-50.0	-5.4	nt	nt	nt	nt	nt
O=C(O)[C@@H]1[C@@H](CO)[C@@H]2Cn3c(ccc(C4=CCCCC4)c3=O)[C@H]1N2C(=O)Cc1ccccn1	nt	2.8	-42.4	nt	nt	nt	nt
O=C(Cc1cccnc1)N1CCCCN2[C@H](C1)[C@H](c1ccc(C#CC3CCCC3)cc1)[C@@H]2CO	4.5	-0.6	103.7*	90.0	30.1	-8.9	96.7*
CC=Cc1ccc2n(c1=O)C[C@H]1[C@H](CO)[C@@H](C(=O)OC)[C@@H]2N1S(=O)(=O)c1ccccc1C (mixture of isomers)	3.0	-4.6	-6.1	nt	nt	nt	nt
O=C(Cc1ccccn1)N1CCCCN2[C@H](C1)[C@H](c1ccc(-c3ccc(F)cc3)cc1)[C@@H]2CO	9.0	1.8	91.9	nt	nt	nt	nt
Cc1cccc(S(=O)(=O)N2[C@@H]3Cn4c(ccc(-c5cccc(F)c5)c4=O)[C@H]2[C@@H](C(=O)O)[C@@H]3CO)c1	2.9	-0.1	-13.7	nt	nt	nt	nt
O=C(Cc1ccccn1)N1CCCCN2[C@H](CO)[C@H](c3ccc(-c4ccccc4F)cc3)[C@@H]2C1	18.2	19.8	96.6*	108.8*	72.3	-11.4	-11.8
O=C(Cc1cccnc1)N1CCCCN2[C@@H](CO)[C@H](c3ccc(C#CC4CC4)cc3)[C@@H]2C1	-76.0	-8.2	108.5*	99.5*	51.2	20.1	20.0
O=C(Cc1ccccn1)N1CCCCN2[C@H](CO)[C@@H](c3ccc(-c4ccccc4F)cc3)[C@@H]2C1	-33.6	7.9	25.5	nt	nt	nt	nt
O=C(Cc1cccnc1)N1CCCCN2[C@H](CO)[C@@H](c3ccc(C#CC4CCCC4)cc3)[C@H]2C1	-29.2	-4.2	?	79.6	3.3	5.2	104.3*
Cc1ccc(OC(=O)N(C)C[C@H]2OCc3ccccc3-c3c(n(C)c4ccccc34)C(=O)N([C@H](C)CO)C[C@@H]2C)cc1	-87.5*	14.0	nt	nt	nt	nt	nt
